These results are taken from the supplement of paper PMC12645437, “Orthogonal IMiD-Degron Pairs Induce Selective Protein Degradation in Cells” (ACS Chemical Biology, 2025).

In all, about 8,300 sequences were measured (“log2 fold change of degron read counts, EGFP-low vs EGFP+ sorted cells (limma voom), compound-induced degradation”: median about -1.1, highest 2% from about 3.2 on). Many of the other results were omitted from the sample, so the highest values are more common in it than they were.

This experiment concerns the target T1, CRBN, Q96SW2.
T1 chain: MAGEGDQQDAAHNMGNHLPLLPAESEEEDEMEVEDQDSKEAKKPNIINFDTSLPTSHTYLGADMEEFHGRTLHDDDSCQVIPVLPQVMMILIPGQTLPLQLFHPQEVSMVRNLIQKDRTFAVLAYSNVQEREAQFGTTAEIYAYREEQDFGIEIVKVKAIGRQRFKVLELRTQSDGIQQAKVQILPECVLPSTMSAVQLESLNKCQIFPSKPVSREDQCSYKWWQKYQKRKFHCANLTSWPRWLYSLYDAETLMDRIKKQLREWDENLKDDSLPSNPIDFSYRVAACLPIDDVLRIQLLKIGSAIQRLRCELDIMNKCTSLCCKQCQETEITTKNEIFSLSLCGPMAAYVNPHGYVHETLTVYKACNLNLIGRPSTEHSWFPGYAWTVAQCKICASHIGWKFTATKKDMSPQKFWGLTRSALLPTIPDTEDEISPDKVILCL
The experiment can be described thus: log2 fold change of degron read counts, EGFP-low vs EGFP+ sorted cells (limma voom), compound-induced degradation; higher = more compound-induced degradation of the degron-EGFP fusion; degrons are variants of IKZF1/3 zinc finger 2; compound dose not given here. The note with it: Jurkat, 18 h.

Where [1] appears, read: compound: compound 19 (5-tert-butyl-thalidomide).
Setting [2] is: compound: compound 22 (5-morpholino-thalidomide).
Where [3] appears, read: compound: compound 33 (diphenyl IMiD analogue).
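Also: pooled lentiviral library of zinc finger degron-EGFP fusions in mCherry-positive Jurkat cells, FACS-sorted after compound exposure, with degron abundance counted by next-generation sequencing.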

In the case of LRCNQCGFACTQKGNLLRHIKL [46L_47R_49N_50Q_52G_53F_54A_55C_67L_, Q9UKT9], the “log2 fold change of degron read counts” value reads like this: under setting [1], -1.46; under setting [2], -1.7; under setting [3], -0.712; (compound: thalidomide) -0.94.
For FWCDQCGAQFTQKGNLLRHIKL [46F_47W_49D_50Q_52G_53A_54Q_55F_67L_, Q9UKT9], in that order: 0.249, 2.32, -0.8 and -1.65.
As to FCCEICGHVFTQKGNLLRHIKL [46F_47C_49E_50I_52G_53H_54V_55F_67L_, Q9UKT9], the “log2 fold change of degron read counts” value is, setting by setting: under setting [1], -2.85; under setting [2], -3.23; under setting [3], -2.09; (compound: thalidomide) -2.16.
In the same order, the values of FMCPICGAAFTQKGNLLRHIKL [46F_47M_49P_50I_52G_53A_54A_55F_67L_, Q9UKT9] are 2.31, 2.47, 2.94 and 2.32.
In the same order, the values of FDCPICGAAFTQKGNLLRHIKL [46F_47D_49P_50I_52G_53A_54A_55F_67L_, Q9UKT9] are 2.39, 0.645, 1.79 and 2.2.
For FTCPICGAAFTQKGNLLRHIKL [46F_47T_49P_50I_52G_53A_54A_55F_67L_, Q9UKT9], in that order: 2.48, 2.97, 2.48 and 2.67.
In the case of FACPICGAAFTQKGNLLRHIKL [46F_47A_49P_50I_52G_53A_54A_55F_67L_, Q9UKT9], the “log2 fold change of degron read counts” value was determined as 3.73 under setting [1], 2.93 under setting [2], 1.69 under setting [3] and 1.69 (compound: thalidomide).
For the sequence FLCPICGAAFTQKGNLLRHIKL [46F_47L_49P_50I_52G_53A_54A_55F_67L_, Q9UKT9], the “log2 fold change of degron read counts” value reads like this: under setting [1], 1.31; under setting [2], 0.494; under setting [3], 1.82; (compound: thalidomide) 1.59.
Regarding FCCPICGAAFTQKGNLLRHIKL [46F_47C_49P_50I_52G_53A_54A_55F_67L_, Q9UKT9], the “log2 fold change of degron read counts” value is, setting by setting: under setting [1], 3.34; under setting [2], 2.84; under setting [3], 2.48; (compound: thalidomide) 2.21.
FICNVCGAIFTQKGNLLRHIKL [46F_47I_49N_50V_52G_53A_54I_55F_67L_, Q9UKT9]: the “log2 fold change of degron read counts” value runs as follows: under setting [1], -2.95; under setting [2], -2.03; under setting [3], 0.29; (compound: thalidomide) -1.36.
Turning to FVCNQCGRVFTQKGNLLRHIKL [46F_47V_49N_50Q_52G_53R_54V_55F_67L_, Q9UKT9], the “log2 fold change of degron read counts” value by setting is: under setting [1], -2.6; under setting [2], -2.87; under setting [3], -2.56; (compound: thalidomide) -2.9.
In the same order, the values of FLCDVCGAGFTQKGNLLRHIKL [46F_47L_49D_50V_52G_53A_54G_55F_67L_, Q9UKT9] are -0.0363, -1.56, -0.558 and -1.42.
For FMCDICGAQFTQKGNLLRHIKL [46F_47M_49D_50I_52G_53A_54Q_55F_67L_, Q9UKT9], in that order: -1.1, -0.152, 2.21 and -0.153.
In the same order, the values of FNCNQCGRFFTQKGNLLRHIKL [46F_47N_49N_50Q_52G_53R_54F_55F_67L_, Q9UKT9] are -1.77, -2.76, -1.9 and -1.6.
With FRCPICGHIFTQKGNLLRHIKL [46F_47R_49P_50I_52G_53H_54I_55F_67L_, Q9UKT9], the “log2 fold change of degron read counts” value by setting is: under setting [1], -2.22; under setting [2], -2.81; under setting [3], -1.62; (compound: thalidomide) -1.42.
For FLCEICGHQFTQKGNLLRHIKL [46F_47L_49E_50I_52G_53H_54Q_55F_67L_, Q9UKT9], in that order: -3.24, -3.62, -3.53 and -2.18.
In the case of LKCPICGFDCTQKGNLLRHIKL [46L_47K_49P_50I_52G_53F_54D_55C_67L_, Q9UKT9], the “log2 fold change of degron read counts” value by setting is: under setting [1], -1.99; under setting [2], -1.82; under setting [3], -1.08; (compound: thalidomide) -0.789.
As for FGCEICGHGFTQKGNLLRHIKL [46F_47G_49E_50I_52G_53H_54G_55F_67L_, Q9UKT9], the “log2 fold change of degron read counts” value by setting is: under setting [1], -2.33; under setting [2], -2.62; under setting [3], -2.89; (compound: thalidomide) -2.42.
Take FLCPICGRFFTQKGNLLRHIKL [46F_47L_49P_50I_52G_53R_54F_55F_67L_, Q9UKT9]: the “log2 fold change of degron read counts” value is -1.24 under setting [1], -1.32 under setting [2], 0.143 under setting [3] and 0.16 (compound: thalidomide).
As for FSCPICGASFTQKGNLLRHIKL [46F_47S_49P_50I_52G_53A_54S_55F_67L_, Q9UKT9], the “log2 fold change of degron read counts” value under setting [1] amounted to 3.35, the “log2 fold change of degron read counts” value under setting [2] was 2.78, the “log2 fold change of degron read counts” value under setting [3] stood at 2.17 and the “log2 fold change of degron read counts” value (compound: thalidomide) worked out at 2.01.
In the case of FACPICGASFTQKGNLLRHIKL [46F_47A_49P_50I_52G_53A_54S_55F_67L_, Q9UKT9], the “log2 fold change of degron read counts” value under setting [1] amounted to 3.73, the “log2 fold change of degron read counts” value under setting [2] worked out at 2.44, the “log2 fold change of degron read counts” value under setting [3] was 1.48 and the “log2 fold change of degron read counts” value (compound: thalidomide) worked out at 1.61.
Turning to FRCPICGASFTQKGNLLRHIKL [46F_47R_49P_50I_52G_53A_54S_55F_67L_, Q9UKT9], the “log2 fold change of degron read counts” value reads like this: under setting [1], 1.96; under setting [2], 1.71; under setting [3], 1.79; (compound: thalidomide) 1.78.
Take FCCPICGASFTQKGNLLRHIKL [46F_47C_49P_50I_52G_53A_54S_55F_67L_, Q9UKT9]: the “log2 fold change of degron read counts” value runs as follows: under setting [1], 3.32; under setting [2], 2.71; under setting [3], 2.44; (compound: thalidomide) 2.37.
For the sequence FECPICGASFTQKGNLLRHIKL [46F_47E_49P_50I_52G_53A_54S_55F_67L_, Q9UKT9], the “log2 fold change of degron read counts” value reads like this: under setting [1], 2.15; under setting [2], -0.116; under setting [3], 2.38; (compound: thalidomide) 3.32.
In the same order, the values of FVCPICGASFTQKGNLLRHIKL [46F_47V_49P_50I_52G_53A_54S_55F_67L_, Q9UKT9] are 0.995, 2.78, 2.19 and 3.08.
For FECNICGASFTQKGNLLRHIKL [46F_47E_49N_50I_52G_53A_54S_55F_67L_, Q9UKT9], in that order: -0.173, -1.42, 0.849 and 1.86.
As to FMCPICGASFTQKGNLLRHIKL [46F_47M_49P_50I_52G_53A_54S_55F_67L_, Q9UKT9], the “log2 fold change of degron read counts” value under setting [1] came out at 1.54, the “log2 fold change of degron read counts” value under setting [2] stood at 2.45, the “log2 fold change of degron read counts” value under setting [3] amounted to 2.91 and the “log2 fold change of degron read counts” value (compound: thalidomide) was found to be 2.41.
In the same order, the values of FCCNICGASFTQKGNLLRHIKL [46F_47C_49N_50I_52G_53A_54S_55F_67L_, Q9UKT9] are 1.56, 1.91, 1.76 and 1.41.
For FICPICGASFTQKGNLLRHIKL [46F_47I_49P_50I_52G_53A_54S_55F_67L_, Q9UKT9], in that order: -0.0282, 2.87, 1.99 and 2.6.
